Only some compounds are listed: those with a hit (about 27% of all), similar ones and a draw of the others.
CYP2C19 inhib – inhibitors of human CYP2C19; CYP2C19 Supersomes, luciferin-H EGE luminescence, 30 min; inhibition, % at 5 µM; 96,000 tested, 21% active;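 active = CYP2C19 inhibition above a set limit at 5 µM in the primary screen, cut at about 50% in these data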;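 also: plate controls were negative control wells for no effect and 2.5 mM tranylcypromine positive control for full effect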
Target sequence (P33261 whole entry, looked up): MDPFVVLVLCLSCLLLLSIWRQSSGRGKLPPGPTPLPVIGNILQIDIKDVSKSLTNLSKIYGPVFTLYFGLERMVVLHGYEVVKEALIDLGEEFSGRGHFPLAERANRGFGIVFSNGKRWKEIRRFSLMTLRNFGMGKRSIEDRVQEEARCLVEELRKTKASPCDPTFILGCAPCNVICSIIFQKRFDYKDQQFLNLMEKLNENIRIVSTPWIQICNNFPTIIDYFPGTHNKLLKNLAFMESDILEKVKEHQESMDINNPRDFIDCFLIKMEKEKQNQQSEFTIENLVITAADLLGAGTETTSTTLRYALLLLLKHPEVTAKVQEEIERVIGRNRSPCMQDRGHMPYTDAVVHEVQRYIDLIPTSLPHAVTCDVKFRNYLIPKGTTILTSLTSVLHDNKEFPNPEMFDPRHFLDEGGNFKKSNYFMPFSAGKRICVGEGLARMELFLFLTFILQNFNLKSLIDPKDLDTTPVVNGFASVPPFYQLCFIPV
CYP2C9 act – activators of human CYP2C9 | P11712 | recombinant CYP2C9, luciferin-H conversion, luminescence; hits give high values; factor 1 = untreated enzyme, 0 = blocked | activation factor at 5 µM | 96,000 tested, 1.4% active;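 active = activation factor of 2 or more for CYP2C9 at a 5 µM dose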;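 also: 0 = sulfaphenazole-blocked wells and 1 = vehicle-only wells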
CYP2C19 activ – activators of human cytochrome P450 2C19; 96,000 tested, under 10 active; activation factor at 5 µM; P33261; AID 1025; recombinant CYP2C19, luciferin-H EGE luminescence; hits give high values; 0 = fully inhibited enzyme, 1 = untreated enzyme;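 active = activation factor of at least 2 at 5 µM in the primary screen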;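 also: 0 = wells with 2.5 mM tranylcypromine and 1 = vehicle-only wells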
EphB4 antag – blocks human EphB4 binding to ephrin-B2 | P54760 | 97,000 tested, 0.15% active | inhibition, % at 7 µM | AID 720 | EphB4 LBD / TNYL-RAW-Alexa532 peptide, fluorescence polarization;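 active = inhibition above the screen-wide mean inhibition plus 3 SD, cut at about 15% in these data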;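 also: 0% = DMSO wells and 100% = excess unlabeled TNYL-RAW peptide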
CYP2C9 inhib – inhibitors of human CYP2C9; P11712; CYP2C9 Supersomes, luciferin-H conversion, luminescence; inhibition, % at 5 µM; 96,000 tested, 20% active;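 active = blocking of liver enzyme CYP2C9 beyond about 50% at 5 µM, limit read from the data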
Starred values were filed as active, the others as inactive.

`CCc1ccc2[nH]c(=O)c(C(c3nnnn3CCOC)N3CCN(c4ccccc4)CC3)cc2c1` (stereo not given) gave CYP2C19 inhib 49, CYP2C9 act 0.3, CYP2C19 activ 0.5, EphB4 antag -8 and CYP2C9 inhib 69*.
Screening Cc1ccc(CNC(=O)C(C)OC(=O)c2cccs2)cc1 (stereo not given) returned CYP2C19 inhib 77*, CYP2C9 act 0.3, CYP2C19 activ 0.2, EphB4 antag 1 and CYP2C9 inhib 68*.
For CCOC(=O)C1CCN(S(=O)(=O)Cc2ccccc2)CC1 the results were CYP2C19 inhib 45, CYP2C9 act 0.3, CYP2C19 activ 0.6, EphB4 antag -1 and CYP2C9 inhib 69*.
For CC1CCCCN1S(=O)(=O)c1ccc(S(=O)(=O)NCCc2ccncc2)cc1 (stereo not given) the results were EphB4 antag 1.
Screening CCOC(=O)c1cn2nc(-c3ccc(OCC)cc3)cc2nc1C1CCN(C(=O)OC(C)(C)C)CC1 returned CYP2C19 inhib 18, CYP2C9 act 0.5, CYP2C19 activ 0.8, EphB4 antag 2 and CYP2C9 inhib 46.
`CCNC(=O)CN(c1ccccc1)S(=O)(=O)c1ccc(Cl)cc1` gave CYP2C19 inhib 69*, CYP2C9 act 0.7, CYP2C19 activ 0.3, EphB4 antag 5 and CYP2C9 inhib 33.
Screening Cc1ccc(S(=O)(=O)C2(C(=O)N3CCCCCC3)CC2)cc1 returned CYP2C19 inhib 79*, CYP2C9 act 0.9, CYP2C19 activ 0.2, EphB4 antag -4 and CYP2C9 inhib 9.
O=S(=O)(NCc1cn2ccsc2n1)c1ccc2c(c1)OCCO2 was read as CYP2C19 inhib 87*, CYP2C9 act 1.6, CYP2C19 activ 0.1, EphB4 antag 3 and CYP2C9 inhib -64.
`CCn1c(=S)[nH]c2nc3c(cc2c1=O)CCCC3` gave CYP2C19 inhib 2, CYP2C9 act 1, CYP2C19 activ 1, EphB4 antag -4 and CYP2C9 inhib 4.
For Clc1ccc(-n2ncc3c(NCc4cccs4)ncnc32)cc1 the results were EphB4 antag 2.
Screening CCCn1c(SCC(=O)N2CCCC2)nc2c1c(=O)n(C)c(=O)n2C returned CYP2C19 inhib 13, CYP2C9 act 0.9, CYP2C19 activ 0.9, EphB4 antag 5 and CYP2C9 inhib 12.
CCOc1ccc(C2N(c3ccc(F)cc3)C(=O)C3CCCN32)cc1 (stereo not given) was read as CYP2C19 inhib 83*, CYP2C9 act 0.2, CYP2C19 activ 0.2, EphB4 antag 0 and CYP2C9 inhib 83*.
For CCCCc1ccc(-c2c(C#N)c(N)nc3c2CCCC3)s1 the results were CYP2C19 inhib 17, CYP2C9 act 1.2, CYP2C19 activ 0.8, EphB4 antag -3 and CYP2C9 inhib -24.
COc1c(C(=O)Nc2c(C)n(C)n(-c3ccccc3)c2=O)ccc2ccccc12 was read as CYP2C19 inhib -8, CYP2C9 act 1.1, CYP2C19 activ 1.1, EphB4 antag 1 and CYP2C9 inhib -15.
Screening Cc1ccc(C(=O)NC(C)(COc2nonc2C)COc2nonc2C)cc1 returned CYP2C19 inhib 94*, CYP2C9 act 0.3, CYP2C19 activ 0.1, EphB4 antag -5 and CYP2C9 inhib 72*.
Screening CC(=O)Nc1ccc(S(=O)(=O)NC(CC(=O)NCCCN2CCOCC2)C(C)C)cc1 (stereo not given) returned CYP2C19 inhib -5, CYP2C9 act 1, CYP2C19 activ 1.1, EphB4 antag 0 and CYP2C9 inhib -4.
COc1ccc(OC)c(N=c2oc3c(OC)cccc3cc2C(=O)NCc2ccco2)c1 was read as CYP2C19 inhib 45, CYP2C9 act 0.5, CYP2C19 activ 0.6 and CYP2C9 inhib 50*.
`CCOC(=O)c1c(C)[nH]c(C(C)=O)c1C` gave CYP2C19 inhib 51*, CYP2C9 act 0.4, CYP2C19 activ 0.5, EphB4 antag 6 and CYP2C9 inhib 56*.
CCn1ccnc1C(O)c1cccc(OC)c1OC (stereo not given) was read as CYP2C19 inhib 1, CYP2C9 act 1.2, CYP2C19 activ 1, EphB4 antag 1 and CYP2C9 inhib -15.
For CCCn1c(=O)c2ccccc2n2c(SCCOc3ccccc3)nnc12 the results were CYP2C19 inhib 46, CYP2C9 act 0.6, CYP2C19 activ 0.5 and CYP2C9 inhib 42.
Screening COC(=O)c1c(NC(=O)c2ccco2)sc2c1C(C(=O)OC)CC2 (stereo not given) returned CYP2C19 inhib 34, CYP2C9 act 0.4, CYP2C19 activ 0.7, EphB4 antag 2 and CYP2C9 inhib 62*.

Assay outcomes (PubChem BioAssay)
